Measurements taken from the supplement of paper PMC11417369.
Over roughly 25,000 sequences, “ln(normalized median fluorescence intensity)” has its median near 6.7; the highest 2% begin near 10. The sample as a whole holds a higher share of the highest values than the screen did.

Each sequence was assayed on PfHDP1 homeodomain (GST-tagged) (assay: gcPBM binding intensity (ln(normalized median fluorescence intensity)); higher = stronger DNA binding).
Procedure, shortened: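 For binding intensity, the highest Masliner-normalised natural-log median intensity across replicate spots of either probe orientation was taken. Protein bound to the array was stained with Alexa488 anti-GST antibody and scanned at 488 nm. The protein, GST-tagged P. falciparum DNA-binding domains from E. coli at about 25 μg on average, had been applied for 1 h to an Agilent 4 × 180k array of primer-extended double-stranded 36-bp intergenic genomic probes and negative controls.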

Sequence | gcPBM binding intensity (ln)
GTATAAAAATTTAGGAGTACAATATATTTATAATAT [XGTACX_site2127] | 6.5
TTATGTTCTTAATGCACACTTATAAGTATCTTATAA [CACACA_site1394] | 9.72
GAACAATATATTTGCACACAAAAAATATATATTTAT [CACACA_site3317] | 10.7
AAAAAAAAAAAAAAAAGTACACATCATTTTATGAAA [XGTACX_site1402] | 6.41
TTTTTTTAACGGTGTGCACACAATATACAGAAAAAA [CACACA_site1415] | 11.1
AAGCCTTAAAAGGAAAGTACGTATATATATATATAT [XGTACX_site8559] | 9.48
AAAATCTAATATAATGCACACATAAAAAAAAAATCA [CACACA_site8871] | 10.4
TATATATAAGCGTGTACACATTCTGAGTGTTGTATA [CACACA_site4502] | 7.02
TATTATAAAATATACACATGCAAAAACAAAATTTAC [TGCATGCA_site1051] | 7.03
TTATCTCTACAAAGTGCACACACGTAAAAACATATA [CACACA_site3957] | 8.98
AATATAAATAAAAACACACACACACCCATATATATA [CACACA_site2267] | 7.13
TAAATGTCCTTATTTGCACACACACCCATAAGAAAT [CACACA_site3185] | 10.4
TCGTAGTTACTATGGCAAGAAAATAAACGGTCTTGT [GTGCAC_negctrl_site684] | 6.6
TATATATATATATATACATGCATATTTTTTATTTTT [TGCATGCA_site464] | 9.46
ATACATATATAATTATGTACGTATATTTTATATAAC [XGTACX_site4292] | 6.14
TCTTTTCTTTTGTGTGTGCACATATAAGCATGAAAC [GTGCAC_site9910] | 10.4
TTTTTGATGAAATATTATTTTCCTGACTTGGATTAA [CACACA_negctrl_site148] | 6.27
GAAATTTGTTATTGCACACAAATTTTTCTTTTTTTA [CACACA_site2339] | 9.6
GAATAAATATTAAATGTGCACTTGAATAGATGTAAA | 9.88
ATGTGCAAATATTAAAGTACTAAATTTTATTATTTT [XGTACX_site7306] | 11.3

Sequence | gcPBM binding intensity (ln)
ACTGAAAAAAGAAATACACACATTCTGGATCATATA [CACACA_site3860] | 6.47
AGCACGCACAGACACACACACATATTTATATTTATA [CACACA_site6291] | 7.62
TGAAATTTGTTATATGCATGTAAAATATTACGACGA [TGCATGCA_site201] | 6.59
ATTTGATAGACACATGCACACATGCAATACTTTATT [CACACA_site5633] | 9.05
TAAATACATAAAAATTGTACACATTGTTTTCTCTTT [XGTACX_site6435] | 6.49
TGCAATTTAATATGAGTGCATATATTGAGAAAATAC | 9.36
TATATATATATGTGCACACCAATTGTATGTAATATA [CACACA_site3889] | 10.6
TACATTTTTATTTTTACACACATATTTATTTATATA [CACACA_site6609] | 7.06
TGATTCTAACTTATGGTGCAACATTATGGACACCGT | 10.5
TTACATACAATTGGTGTGCACATATATATATATATA | 10.3
AAGAAAAGCATAGATGCACACATATATATATATATA [CACACA_site8675] | 9.35
TTAAAAAACCTTAGATGTACAGTTATATATAAAATA [XGTACX_site6688] | 6.37
TCAAAAAAAAAAAAAAAAAAAAAAAAAAAAAAAAAA [CACACA_negctrl_site1753] | 5.92
ACATCAAGCAGACACACACACACACCCACCCACCCA [CACACA_site8012] | 6.5
TTAATTTATTTATGCACACATATATAATTACCCATA [CACACA_site682] | 10.7
AAAGTAAATTTAAGCACACACAACGAATTTTTATAC [CACACA_site1959] | 6.84
GGACAAGTTAAACGCACACAAATATATACCCCCATA [CACACA_site4996] | 7.91
AATATTTTAAATATTGCATGCAATGAAAAATGTAAA [TGCATGCA_site139] | 7.73
ATTACATTTTTAATGCGTACTAAAAATGTATATAAG [XGTACX_site6384] | 6.6
AAAAGAAAAAAAAAAAAAAAAAAAATTAAAATATAA [CACACA_negctrl_site17] | 5.65

Sequence | gcPBM binding intensity (ln)
TGGGTGTAGAACAATTGTACTTTGTAAAAATATAAG [XGTACX_site8464] | 6.59
TTTGAATATTCATATGCACACAAATTAATATACATA [CACACA_site8040] | 9.99
ACAAAAAAAATAAGCACACATATATATATATATATA [CACACA_site816] | 9.27
GTTTACATCATTCTGGTGCAAAAAAAAAAAAAAATA | 10.5
GTGCTAAAAGTATATGCACACACATATATATGCACA [CACACA_site8472] | 10.6
AAAATTAAAAATAACACACACATATTTATATTTATA [CACACA_site7329] | 6.24
TATAAATATAAATACACACACACATCAATACAGATA [CACACA_site5850] | 6.87
TAAAATAATATTTATGTGCACATATAATTATTAATT | 10.7
TATATAAAAAATAGGTGGTCAACTTAAATATTTTAT [XGTACX_site4495] | 6.46
GTTGAAAAAAAAAATGCACACGCATACATATAATAT [CACACA_site8117] | 9.09
TATTCTTACAAAAGTAGTACAATCATTCATATTTTT [XGTACX_site631] | 6.42
TACAACAATTTTTGCACACACCAAAACATAAAATAA [CACACA_site4964] | 10.3
TTATGGTGCATGAAATCACACATTGATATATATGCT [CACACA_site5352] | 8.81
CCCTCCCCATGTTTAGTGCAAAAATATTTGAAATTG [GTGCAC_site9873] | 10
TATATTAACAAAATGGTGCAATAATTTCTATATTAT [GTGCAC_site9857] | 10.5
TTTGTCTGCATACGCACACACGTGTACCATCTTATG [CACACA_site4784] | 7.89
ATATTTTTATTAGTAGTGCAATTTAGTGTATATATA [GTGCAC_site9542] | 10.1
ATATATATATATATTGTGCACAAAAAAAAATAAGCA | 10.7
